# Experimental data as given in PubChem BioAssay (NCI).
# Values joined by “and” are separate entries in the source; they are usually repeats but may differ in a detail not shown here. Equal values may be shown once. The panel holds about 83,000 compounds, 20% with a hit somewhere; the sample as a whole holds those more often.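 How to read the values: 0–100, growth inhibition (40 = 60% inhibited); 0, no net growth; -100 to 0, cell death (-40 = 40% of starting cells died; -100 = all dead).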 Active and inactive are the calls of the source. How the source made its calls: active means growth percent below 10; inactive means the rest.
# Tested on: HL-60(TB) leukemia
# Experiment: NCI-60 one-dose screen, 48 h (100 = growth as untreated, 0 = no growth, -100 = all killed)
# Settings: 10 µM unless noted
row,Compound,growth
1,Cc1ccc(Cn2c(N3CCC(C(=O)NCc4cccs4)CC3)nc3ccccc32)cc1,-14.4% (active)
2,O=C(Nc1cccc2ccccc12)NC1CC1,108% (inactive)
3,CC(C)(C)c1ccc(S(=O)(=O)Oc2ccc3c4c(c(=O)oc3c2)CCCCC4)cc1,52% (inactive)
4,CCN(CC)c1ccc2[nH]c3c(C(N)=O)cc(=O)c(=O)c=3oc2c1,-25.1% (active)
5,COc1ccc(C2=C(c3cn(C)c4ccccc34)C(=O)OC2)cc1OC,7.26% (active)
6,C[C@H](C(=O)N[C@@H](Cc1ccc(-c2ccccc2)cc1)C(=O)NC1CC(C)(C)N(C)C(C)(C)C1)c1ccc(-c2ccccc2)c(F)c1,-61.2% (active)
7,CC1=CC(=C(c2ccc(N)cc2)c2ccc(N)cc2)C=CC1=N,-13.5% (active) and 47.8% (inactive)
8,O=C1Cc2ccccc2C(=O)O1,89.1% (inactive)
9,Nc1ccn(-c2ccc(Br)cc2)c(=O)n1,125% (inactive)
10,COc1ccccc1NC(=O)OCC#CCOC(=O)Nc1ccccc1OC,85.4% (inactive) and 64.8% (inactive)
11,c1ccc(CNCCN(CCNCc2ccccn2)Cc2ccc3ccccc3c2)nc1,-34.5% (active)
12,O=C(CCC(=O)N/N=C/c1ccccc1O)N/N=C/c1ccccc1O,7.25% (active)
13,CCOC(=O)c1nn(C2CCCCO2)c2ccc(NC(=O)CN3CCOCC3)cc12 (centres undefined),97% (inactive)
14,O=C(Nc1ccc(S(=O)(=O)NC2CCCCCC2)cc1)C(c1ccccc1)S(=O)(=O)c1ccc(F)cc1 (centres undefined),-12.4% (active)
